Data reported in PubChem BioAssay AID686978 (National Center for Advancing Translational Sciences (NCATS), 2013).
About 64,000 (15%) of roughly 420,000 compounds were called active. Not shown: some 27% with an inconclusive outcome. Calls come from the whole dose curve; as a rule, active = well fitted inhibition curve with a large enough effect; inconclusive = small, poorly fitted or top-dose-only effect; inactive = flat fitted curve, though single readings scatter. Not all results are given here.

Assay: qHTS for Inhibitors of human tyrosyl-DNA phosphodiesterase 1 (TDP1): qHTS in cells in absence of CPT; note: nearly all actives have a fitted effect of over 55% in size
Conditions: DT40 Tdp1-/- hTDP1 cells, no CPT, ATP luminescence, 48 h; activity change, negative = growth inhibition: at 46.2 µM (top of the series)
Summary of the method: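 A cellular qHTS used chicken DT40 cells lacking endogenous Tdp1 but carrying stably transfected human TDP1. Compounds were applied without camptothecin, and cell growth kinetics were judged by ATP-dependent luminescence after ≥48 hr.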
% is set by controls: 0 for no effect and ±100 for the full control effect; potency is the fitted concentration of half-maximal effect.

| SMILES | Potency | activity change, negative = growth inhibition |
| --- | --- | --- |
| C=CCNC(=O)CC12CC3CC(C1)CC(CC(=O)NCC=C)(C3)C2 |  | -16.4% (inactive) |
| O=C(O)c1ccc(N=NN2CCOCC2)cc1 |  | -15.9% (inactive) |
| Cn1c(=O)n(C)c2cc(/C=N/NC(=O)c3cccc(Br)c3)ccc21 |  | -24.1% (inactive) |
| COc1ccc(NC(=O)C2CCCN(S(=O)(=O)c3cccc4cccnc34)C2)cc1 (stereo not given) |  | -42.5% (inactive) |
| Cc1ccc(-n2nc3c(c2NC(=O)c2ccc4c(c2)OCO4)CSC3)c(C)c1 |  | -6.86% (inactive) |
| O=C(COC(=O)c1cc2c(s1)CCCC2)NCc1ccccc1Cl |  | -5.8% (inactive) |
| Cc1ccc(C)c(N2CCN(C(=O)CCCCn3c(=O)[nH]c4ccccc4c3=O)CC2)c1 | 20.6 µM (active) |  |
| CN(C)CCNC(=O)c1ccc(Cl)c2cc3ccccc3nc12 | 0.146 µM (active) |  |
| CCC(C(=O)Nc1c(C)cccc1C)n1c(-c2cc(C)cs2)nc2ccccc21 (stereo not given) |  | -14.6% (inactive) |
| Cc1ccc(CC2CC(=O)N(c3nc(C)cc(C)n3)C2=O)cc1 (stereo not given) |  | -14.1% (inactive) |
| Cc1ccc(C(=O)Nc2c(-c3ccccc3)[nH][nH]c2=O)cc1 |  | 15% (inactive) |
| O=c1c2cc(-c3ccccc3)sc2nc2n1N=C(c1cccs1)CS2 | 23.1 µM (active) |  |
| COc1cc(OC)cc(C(=O)N[C@H](C(=O)OCC(=O)NC(C)c2ccccc2)C(C)C)c1 (stereo not given in full) |  | -21.4% (inactive) |
| CN1CC(O)c2cc(N=NC(N)=O)c(O)cc21 (stereo not given) |  | -2.16% (inactive) |
| CCCCn1c(=O)c(C(C)=O)c(O)c2ccccc21 |  | -5.9% (inactive) |
| CCOC(=O)N1CCC(N2Cc3cccc(C(=O)Nc4ccc(S(=O)(=O)N(CC)CC)cc4)c3C2=O)CC1 |  | 2.22% (inactive) |
| COc1cccc(N(CC(=O)N2CCc3ccccc3C2)S(C)(=O)=O)c1 |  | 5.09% (inactive) |
| COc1ccc(CCNC(=O)CCNS(=O)(=O)c2cc(Br)cnc2N)cc1OC |  | -3.66% (inactive) |
| Cc1nnc(SCC(=O)N2CCc3ccccc3C2)s1 |  | -19% (inactive) |
| CC1CCN(C(=O)CN(c2ccc(Oc3ccccc3)cc2)S(C)(=O)=O)CC1 | 13 µM (active) |  |
| N#Cc1c(-c2ccccc2)c(-c2ccccc2)n[nH]c1=O |  | -17.4% (inactive) |
| CCOC(=O)c1ccc(N2C(=O)CC(N3CC(C)OC(C)C3)C2=O)cc1 (stereo not given) |  | -2.13% (inactive) |
| O=C(COc1ccc(S(=O)(=O)N2CCCC2)cc1[N+](=O)[O-])N1CCCCC1 |  | -19.5% (inactive) |
| O=C(c1csnn1)N1CCC[C@@]2(CCN(Cc3nccs3)C2)C1 |  | 4.1% (inactive) |
| O=C(CCc1c[nH]c2ccccc12)NCCOc1ccccc1 |  | -22.9% (inactive) |

| SMILES | Potency | activity change, negative = growth inhibition |
| --- | --- | --- |
| NS(=O)(=O)c1ccc2nc(NC(=O)C3=COCCO3)sc2c1 |  | 6.91% (inactive) |
| Cc1ccc(S(=O)(=O)c2nc(NCCCn3ccnc3)sc2Cl)cc1 | 20.6 µM (active) |  |
| COc1ccc(-c2nc3sc(CCNS(=O)(=O)c4ccc(F)c(C)c4)c(C)n3n2)cc1 | 20.6 µM (active) |  |
| O=C(CCN1C(=O)c2ccccc2C1=O)Nc1ccncc1 |  | -9.9% (inactive) |
| CC(Sc1nc2c([nH]c3ccccc32)c(=O)n1C)c1ccccc1 (stereo not given) | 18.4 µM (active) |  |
| Cc1[nH]n(-c2ccc(Cl)cc2)c(=O)c1/C=N/n1c(C)nc2ccccc2c1=O | 18.4 µM (active) |  |
| CCCCN1C(N)=NC[C@@H]1CC1CCCCC1 | 16.4 µM (active) |  |
| Cc1ccc(S(=O)(=O)NCCSC(C)(C)C)cc1 |  | 3.06% (inactive) |
| Cc1ccccc1C(=O)N1CCN(c2ccc(NC(=O)c3cccs3)cc2)CC1 | 16.4 µM (active) |  |
| Cc1ccc(Cl)cc1N1CCN(C(=O)c2cccn3c(=O)c4cc(Cl)ccc4nc23)CC1 |  | -1.72% (inactive) |
| Cc1cc(C)c2c(-n3cccc3)c(C(=O)NNS(=O)(=O)c3ccc(F)cc3)sc2n1 |  | 3.21% (inactive) |
| C=CCn1c(=N)n(CC(O)COc2ccc(OC)cc2)c2ccccc21 (stereo not given) | 20.6 µM (active) |  |
| CCOC(=O)c1ccc(NC(=S)N2CCN(c3ccccn3)CC2)cc1 |  | -3.2% (inactive) |
| O=S(=O)(c1ccc(Br)cc1)c1nnn2c1nc(NC1CCCCCC1)c1sccc12 |  | -5.37% (inactive) |
| Fc1ccccc1OCCSc1nc2ccccc2o1 |  | -13.3% (inactive) |
| O=C(CN1C(=O)NC(Cc2c[nH]c3ccccc23)C1=O)Nc1ccccc1C(F)(F)F (stereo not given) |  | -3.58% (inactive) |
| CS(=O)(=O)n1nc(-c2ccco2)nc1N |  | -3.7% (inactive) |
| CCOC(=O)c1cc(-c2sc(NC(=O)c3ccccc3)nc2C)n(Cc2ccccc2)n1 | 18.4 µM (active) |  |
| CC(C)N(C(=O)Cn1c(SCC(=O)N2CCN(c3ccccc3)CC2)nc2ccccc21)C(C)C |  | -8.4% (inactive) |
| Cn1c(=O)c2c(nc(SCCNS(=O)(=O)c3ccccc3)n2C)n(C)c1=O |  | -27.8% (inactive) |
| CCOc1ccc(-c2cc(C(=O)N/N=C/c3ccc(O)cc3)c3ccccc3n2)cc1 | 0.651 µM (active) |  |
| CCOc1ccc(-c2cn(S(=O)(=O)c3cccc4nsnc34)nc2N)cc1 |  | -13.4% (inactive) |
| COC(=O)C(=Nc1ccccc1)/C(C(=O)C(=O)N(C)c1ccccc1)=C(\O)c1ccc(Cl)cc1 |  | -0.772% (inactive) |
| CCn1c(=S)[nH]c2cc(S(=O)(=O)N3CCOCC3)ccc21 |  | -10.9% (inactive) |
| Cc1nccn1-c1ccc(NC(=O)[C@H]2O[C@@H](n3ccc(=O)[nH]c3=O)[C@H](O)[C@@H]2O)cc1 |  | -4.65% (inactive) |

| SMILES | Potency | activity change, negative = growth inhibition |
| --- | --- | --- |
| Cc1ccccc1CNC(=O)CCC(=O)N1Cc2ccccc2Oc2ncccc21 |  | -21.1% (inactive) |
| Cc1ccc(NC(=O)CCNS(=O)(=O)c2ccc3c(c2)oc(=O)n3C)cc1C |  | -11.2% (inactive) |
| O=C(CN1C(=O)NC2(CCCC2)C1=O)NCC1CCCO1 (stereo not given) |  | 5.83% (inactive) |
| O=C(Nc1cccc(S(=O)(=O)N2CCCCC2)c1)c1cncc(Br)c1 | 18.4 µM (active) |  |
| O=C(CNC(=O)Cc1ccccc1)NCC(=O)OCC(=O)c1ccccc1Cl |  | -18.5% (inactive) |
| O=C(CCCC(=O)N1CCN(c2cccc(Cl)c2)CC1)c1ccccc1 | 18.4 µM (active) |  |
| CCC(C(=O)N1CCOCC1)n1c(C(=O)OC)cc2occc21 (stereo not given) |  | 1.19% (inactive) |
| CCc1nc(SCC(=O)Nc2ccccc2OC)n[nH]1 |  | -4.31% (inactive) |
| Cn1ccnc1-c1nnn(-c2ccc(F)cc2)n1 |  | -17.5% (inactive) |
| N#CCCN(CCC#N)c1nnc(-c2ccccc2)s1 |  | -4.74% (inactive) |
| COc1ccc(-c2onc(C)c2C)cc1S(=O)(=O)NCC1CCN(Cc2cccc(F)c2)CC1 | 25.9 µM (active) |  |
| CCOC(=O)c1c(NC(=O)CSc2nnc(CNc3ccc(C)cc3C)o2)sc(C)c1C |  | -14.1% (inactive) |
| CCOC(=O)C1=C(C)Nc2nc3ccccc3n2C1c1cccs1 (stereo not given) |  | -0.394% (inactive) |
| O=C(Nc1ccc(OC(F)(F)F)cc1)c1cc2c(=O)n3ccccc3nc2s1 |  | -10.7% (inactive) |
| CCOC(=O)C1=C(CSc2nccn2C)NC(=O)NC1c1ccc(OC)cc1 (stereo not given) |  | -27.7% (inactive) |
| COc1ccc(/C(C)=N/N2CCOCC2)c(O)c1 |  | 4.06% (inactive) |
| CCOc1ccc(S(=O)(=O)n2ccnc2)c2ccccc12 |  | 0.648% (inactive) |
| CCCN(CCC)c1ccc(C(O)c2nnc(-c3ccccc3)o2)cc1 (stereo not given) |  | -2.41% (inactive) |
| CC(=O)N1c2ccc(S(=O)(=O)N3CCCC(C(=O)Nc4cccc(F)c4)C3)cc2CC1C (stereo not given) | 29.1 µM (active) |  |
| Cc1cccc(CS(=O)(=O)c2ncc(Cl)c(C(=O)Nc3ccc(F)cc3)n2)c1 | 1.84 µM (active) |  |
| Cc1ccccc1-c1ccc(Nc2ccc(C(=O)N3CCOCC3)cc2)nn1 |  | -17.6% (inactive) |
| COc1ccccc1CNC(=O)COC(=O)c1sc(C)nc1C |  | -17.9% (inactive) |
| Cc1ccc(-c2nc(-c3cccnc3)sc2CC(=O)Nc2ccc(C)c(Cl)c2)cc1 | 23.1 µM (active) |  |
| Cc1cccc(NC(=O)N(Cc2cc3cc(C)cc(C)c3[nH]c2=O)CC2COCCO2)c1 (stereo not given) | 16.4 µM (active) |  |
| CC1CN(C(=O)COC(=O)c2cccc(NS(=O)(=O)c3ccccc3)c2)CC(C)O1 (stereo not given) |  | -19.5% (inactive) |

| SMILES | Potency | activity change, negative = growth inhibition |
| --- | --- | --- |
| O=C(C[C@H]1C[C@H]2c3cc(NS(=O)(=O)c4ccc(F)cc4)ccc3O[C@H]2[C@H](CO)O1)NCc1cc(F)ccc1F | 18.4 µM (active) |  |
| O=C(CSc1ccc(-c2ccccc2)nn1)NCC1CCCO1 (stereo not given) |  | -15.8% (inactive) |
| O=C(NCCc1ccc(F)cc1)c1n[nH]c2ccccc12 |  | -12.6% (inactive) |
| Cc1ccccc1-c1nc(SCC(=O)N(C)c2ccccc2)c2c(=O)n(C)c(=O)n(C)c2n1 | 9.2 µM (active) |  |
| O=C(NCCc1ccccn1)c1nc(Cn2cc([N+](=O)[O-])cn2)no1 |  | 3.68% (inactive) |
| CCOC(=O)N1CCN(C(=O)COc2ccc(Br)cc2)CC1 |  | -25.8% (inactive) |
| CCn1cc(C(=O)N2CCN(c3cc(Cl)ccc3C)CC2)c(=O)c2cc(S(=O)(=O)N3CCCC3)ccc21 | 25.9 µM (active) |  |
| c1ccc(-n2ncc(-c3nn[nH]n3)n2)cc1 |  | -9.83% (inactive) |
| Cc1ccc(NC(=O)COc2ccc(/C=N\NC(=O)c3cccnc3)cc2)cc1C |  | -4.49% (inactive) |
| CCOC(CNC(=O)C1CCN(S(=O)(=O)c2ccc3nc4c(c(C(=O)O)c3c2)CC(C)CC4)CC1)OCC (stereo not given) |  | 20.5% (inactive) |
| CCn1cc(CN2CCCC(CNS(=O)(=O)Cc3ccccc3)C2)cn1 (stereo not given) |  | 6.09% (inactive) |
| Cc1cc(NC(=O)c2ccccc2C)no1 |  | 6.48% (inactive) |
| CCCN1CC=C2C(C#N)=C(N)C(C#N)(C#N)C(c3cc(OC)ccc3OC)C2C1 (stereo not given) |  | -27.2% (inactive) |
| COc1cc(OC)cc(C(=O)Nc2ncc3c(n2)CC(C)(C)CC3=O)c1 |  | -8.15% (inactive) |
| C/C(=N/NC(=O)CN1CCN(S(=O)(=O)c2ccc(Br)cc2)CC1)c1ccncc1 |  | -17.6% (inactive) |
| CCc1cccc(CC)c1NC(=S)Nc1ccc2cn[nH]c2c1 |  | -26.7% (inactive) |
| CCOC(=O)c1c(NC(=O)CNC2CCCc3ccccc32)sc(C(N)=O)c1C (stereo not given) | 16.4 µM (active) |  |
| C=CCCC(=O)N1C[C@H]2CON(C)[C@H]2C[C@H]1c1cccc(Nc2ccccc2)c1 |  | -7.65% (inactive) |
| O=C(CN1C2CCC1CC(NC(=O)C1CC1)C2)NCc1ccccc1 (stereo not given) |  | 1.04% (inactive) |
| CCc1cccc(CC)c1NC(=O)Cn1c(=O)c(-c2cc(C)ccc2NC(C)=O)nc2ccccc21 |  | 1.16% (inactive) |
| COc1ccc2c(C)cc(SCC(=O)NCC3CCCO3)nc2c1 (stereo not given) |  | 1.68% (inactive) |
| COc1ccc(N2CCN(C(=O)CN3C(=O)COc4ccccc43)CC2)cc1 |  | -18.9% (inactive) |
| CCc1nnc(NC(=O)CSc2nnc(Cc3ccccc3)n2-c2ccc(OC)cc2)s1 |  | -0.0344% (inactive) |
| O=S(=O)(NCc1ccco1)c1cnc(Cl)c(Cl)c1 |  | 3.34% (inactive) |
| COc1ccc(C(=O)O/N=C(\N)c2ccccn2)cc1[N+](=O)[O-] |  | -20.5% (inactive) |
